The results in this text go back to PubChem BioAssay AID1345082 (National Center for Advancing Translational Sciences (NCATS), 2018).

The campaign covered roughly 94,000 compounds. About 4,000 (4.3%) were called active. Not shown: some 29% with an inconclusive outcome. Calls come from the whole dose curve; as a rule, active = well fitted inhibition curve with a large enough effect; inconclusive = small, poorly fitted or top-dose-only effect; inactive = no such curve, though single readings can be large or run the other way. The entries come from a sample that favours actives as a whole.
% is set by controls: 0 for no effect and ±100 for the full control effect; potency is the fitted concentration of half-maximal effect.

The nature of this test: Cytotoxic Profiling in NIH 3T3 Cell Line of Diverse Libraries Using Quantitative High-Throughput Screening. Note: nearly all actives have a fitted effect of over 55% in size. The conditions noted are these: NIH 3T3 viability, CellTiter-Glo ATP luminescence, 48-72 h; series mostly up to 96.7 µM; activity change, negative = cytotoxicity: at the top concentration. From the text: Cell-based phenotypic screening is a commonly used approach to discover biological pathways, novel drug targets, chemical probes and high-quality hit-to-lead molecules. Many hits identified from high-throughput screening campaign are ruled out through a series of follow-up potency, selectivity/specificity, and cytotoxicity assays. Prioritization of molecules with little or no cytotoxicity for a more in-depth downstream evaluation influence the future direction of projects, so cytotoxicity profiling of the screening libraries at early stage is essential for increasing the likelihood of candidate success. In this study, we analyzed results from a cell-based cytotoxicity screening campaign, comprising nearly 10,000 compounds in NCATS annotated libraries, and over 100,000 compounds in a diversity library, evaluated in four normal cell lines (HEK 293, NIH 3T3, CRL-7250 and HaCat) and a cancer cell line (KB 3-1, a HeLa subline) with overall screening outcomes, hit rates, pan-activity and selectivity. For the annotated library, we also examined the primary targets and mechanistic pathways regularly associated with cell death. To our knowledge, this is the first study to use high-throughput screening to profile large libraries for cytotoxicity assessment in both normal and cancer cell lines. In summary, the results generated here constitutes a valuable resource for the scientific community and provides insight on identifying cytotoxic compounds with particular mechanisms of action, and prioritizing compounds with suitable cytotoxicity profile for further evaluation.
NIH 3T3 cells were seeded into white 1536-well plates using a Multidrop Combi peristaltic dispenser (ThermoFisher, Waltham, MA) at a density of 400 cells/well in 5 uL of medium respectively. A pintool (Kalypsys) was used to transfer 23 nL of compound solution to the 1536-well assay plates. After 48 or 72 hr incubation at 37 degree Celsius, 5% CO2 and 95% humidity, 2.5 uL of CellTiter-Glo (Promega) was dispensed into each well using a dispenser (Aspect Automation, St. Paul, MN) with solenoid valves (Lee Valves, Westbrook CT). Plates were left at room temperature for 10 min before imaging the ATP-coupled luminescence using a ViewLux microplate imager (PerkinElmer, Waltham, MA).
(In ATP-based viability assays light output follows the ATP content of the culture.)
For `COc1ccc(-c2cn(C[C@H]3C[C@@H]4CCN3C[C@@H]4C(=O)NCc3ccccc3)nn2)cc1`, the “activity change, negative = cytotoxicity” value is -24.5% [at 174 µM] (inactive).
Same read-out and setting: under `O=C(NC[C@H]1C[C@@H]2CCN1C[C@@H]2CN1CCN(c2ncccn2)CC1)c1ccc(C(F)(F)F)cc1` stands -23.7% (inactive); under `COc1ccc(-c2cc([C@H]3CN4CC[C@H]3C[C@@H]4CNC(=O)C3CC3)n(C)n2)cc1OC`, -23.3% [at 174 µM] (inactive).
With `Cc1nc(-c2ccc(N(C)C)cc2)cc([C@H]2CN3CC[C@H]2C[C@@H]3CNC(=O)C2CCC2)n1`, the Potency is 89.1 µM (active).
On the same count and under the same terms, under `CCC(CC)c1cc([C@H]2CN3CC[C@H]2C[C@@H]3CNC(=O)NCc2ccccc2)nc(-c2ccncc2)n1` stands 20 µM (active).
For `COc1ccccc1-c1cc([C@H]2CN3CC[C@H]2C[C@@H]3CNC(=O)c2ccco2)nc(C)n1`, the “activity change, negative = cytotoxicity” value was -11.9% [at 174 µM] (inactive).
As to `COc1ccccc1-c1cc([C@H]2CN3CC[C@H]2C[C@@H]3CNC(=O)c2ccco2)n(C)n1`, the “activity change, negative = cytotoxicity” value was -8.76% [at 174 µM] (inactive).
Same read-out and setting: next, `O=C(N1[C@H]2CC[C@@H]1c1cnc(-c3ccccc3)nc1C2)C1(c2ccccc2)CC1`: -26.1% (inactive); `CCCCc1cn(C[C@H]2C[C@@H]3CCN2C[C@@H]3C(=O)NCCNC(C)=O)nn1`: -17.5% [at 174 µM] (inactive).
Same read-out and setting: under `Cc1ccc([C@@H]2CN(Cc3ncc[nH]3)[C@@H]3C4CCN(CC4)[C@@H]32)cc1` stands -1.78% (inactive); under `CNC1CCOCC1`, -5.51% [at 230 µM] (inactive); under `COc1ccc(CC(=O)N2Cc3ccccc3CC3(CCCN3C)C2)cc1` (stereo not given), -27.9% (inactive).
With `O=S1(=O)NCC2(CCN(Cc3ccc(Cl)s3)C2)Oc2ncccc21` (stereo not given), the outcome was inactive.
Turning to `CCOC(=O)[C@H]1CN(C(=O)c2cc3ccccc3s2)[C@]2(C)C(=O)Nc3ccccc3[C@H]12`, the “activity change, negative = cytotoxicity” value is -34.2% [at 46.1 µM] (inactive).
Same read-out and setting: under `Cc1noc(C)c1CC(=O)N1[C@H]2CC[C@@H]1c1cnc(-c3ccccc3)nc1C2` stands -24.3% (inactive).
On to `Cc1ccc([C@@H]2CN(C(=O)c3ccco3)[C@@H]3C4CCN(CC4)[C@@H]32)cc1`, for which the “activity change, negative = cytotoxicity” value was -8.11% (inactive).
For `COc1ccc(-c2cc([C@H]3CN4CC[C@H]3C[C@@H]4CNS(=O)(=O)Cc3ccccc3)n(C)n2)cc1OC`, the “activity change, negative = cytotoxicity” value is -25.7% (inactive).
The same measure, in the same setting: next, `Cc1ccccc1-c1ccc2n(c1=O)C[C@H]1C[C@@H]2CN(C(=O)CSCC(=O)O)C1`: 3.5% [at 174 µM] (inactive); `CCCS(=O)(=O)NC[C@H]1C[C@@H]2CCN1C[C@@H]2c1cc(C2CCCC2)nn1C`: -27.6% [at 174 µM] (inactive).
Still for that read-out and setting: next, `CC[C@H]1CN2CC[C@H]1C[C@@H]2CNCc1cccc(C#N)c1`: -7.23% [at 230 µM] (inactive); `O=S(=O)(NC[C@H]1C[C@@H]2CCN1C[C@@H]2CN1CCCCC1)c1ccc(Cl)cc1`: -27.6% [at 174 µM] (inactive).
Take `CC(C)N1C[C@@H]2OCC(=O)N(Cc3cccnc3)[C@@H]2C1`: the “activity change, negative = cytotoxicity” value was -15.6% [at 230 µM] (inactive).
Consider `Cc1nc(-c2ccc(C(F)(F)F)cc2)cc([C@H]2CN3CC[C@H]2C[C@@H]3CNC(=O)c2ccco2)n1`, for which the Potency is 25.1 µM (active).
Still for that read-out and setting: under `Cc1nc(-c2ccc(C(F)(F)F)cc2)cc([C@H]2CN3CC[C@H]2C[C@@H]3CNC(=O)C2CCC2)n1` stands 20 µM (active).
For `CC(C)NC(=O)NC[C@H]1C[C@@H]2CCN1C[C@@H]2CN1CCCC1`, the “outcome” value was “inactive [at 174 µM]”.
With `COCCC(=O)N1CCC2(CC1)c1nccn1-c1ccccc1CN2CC(C)C`, the result was inactive.
In the case of `C#C[C@H]1CN2CC[C@H]1C[C@@H]2CNC(=O)C1CC1`, the “outcome” value was “inactive [at 230 µM]”.
In the case of `CN(Cc1ccccc1)C[C@H]1CN2CC[C@H]1C[C@@H]2CNC(=O)Nc1cccc(C#N)c1`, the Potency was 100 µM (active).
`CN(CCc1ccccn1)C[C@H]1CN2CC[C@H]1C[C@@H]2CNC(=O)c1ccccc1`: the “activity change, negative = cytotoxicity” value is -25% [at 174 µM] (inactive).
For the compound `CC[C@H]1CN2CC[C@H]1C[C@@H]2CNC(=O)c1ccc(N(C)C)cc1`, the “activity change, negative = cytotoxicity” value is 2.42% [at 174 µM] (inactive).
Still for that read-out and setting: next, `FC(F)(F)CN1C2CCC1CN(c1cccc(Cl)n1)C2`: -0.118% (inactive); `CC(=O)NCCNC(=O)[C@H]1CN2CCC1C[C@@H]2Cn1cc(-c2ccc(C(C)(C)C)cc2)nn1` (stereo not given in full): -6.09% (inactive).
Same read-out and setting: next, `O=C(COc1ccccc1)N1C[C@@H]2C[C@H](C1)c1c(-c3ccccc3F)ccc(=O)n1C2`: -8.23% [at 174 µM] (inactive).
`C=CCN(C)C[C@H]1CN2CC[C@H]1C[C@@H]2CNC(=O)Nc1cccc(SC)c1`: the Potency was 100 µM (active).
As for `O=[N+]([O-])c1ccc(N2CC3CCC(C2)N3CC(F)(F)F)nc1`, the compound was called inactive.
